Data: PubChem BioAssay (NCI)
The panel holds about 79,000 compounds, 15% with a hit somewhere; the sample as a whole holds those more often. Unmarked numbers belong to inactive results. Activity calls are given as the source filed them. Rule as the data show it: active = growth inhibition above about 70%; inactive = the rest.

Experiments:
[1] = NCI Yeast Anticancer Drug Screen. Data for the rad50 strain (AID 155);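 also: 0% = growth of vehicle-only cultures of the same strain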; settings: S. cerevisiae rad50 strain growth inhibition, active compounds read high
Outline: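 Genetically altered yeast (DNA repair pathway); compound treatment; growth inhibition vs vehicle ctrl.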

[2] = NCI Yeast Anticancer Drug Screen. Data for the mec2-1 strain (AID 157); settings: S. cerevisiae mec2-1 strain, active compounds read high
Outline: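 Yeast mec2-1 mutant treated with compound. Readout: growth inhibition vs vehicle controls.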

[3] = NCI Yeast Anticancer Drug Screen. Data for the sgs1 mgt1 strain (AID 161);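 also: 0% = growth of cultures given vehicle only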; settings: S. cerevisiae sgs1 mgt1 strain, active compounds read high
Outline: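 Read-out: growth inhibition vs vehicle controls. Cells: mutant yeast strain deficient in DNA damage repair.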

[4] = NCI Yeast Anticancer Drug Screen. Data for the cln2 rad14 strain (AID 165);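 also: 0% = growth equal to vehicle treated cultures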; settings: S. cerevisiae cln2 rad14 strain, active compounds read high
Outline: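 cln2 rad14 yeast strain; compound exposure; growth inhibition read vs vehicle controls.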

[5] = NCI Yeast Anticancer Drug Screen. Data for the bub3 strain (AID 167); settings: S. cerevisiae bub3 mutant strain, active compounds read high
Outline: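 Yeast carrying a defined mutation is treated with each compound, and growth is compared with that of vehicle-exposed cells to give inhibition.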

[6] = NCI Yeast Anticancer Drug Screen. Data for the mlh1 rad18 strain (AID 175); settings: S. cerevisiae mlh1 rad18 strain growth inhibition, active compounds read high
Outline: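 Yeast w/ defined DNA-repair lesions; compound exposure; growth vs vehicle controls → % inhibition.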

[7] = at 5.0 µM (retest, dose inferred, filed as 0.5)
[8] = at 50.0 µM (retest, dose inferred, filed as 5.0)

| Compound | growth inhibition [1, 7] | growth inhibition [1, 8] | growth inhibition ([1]; at 50.0 µM) | growth inhibition [2, 7] | growth inhibition [2, 8] | growth inhibition ([2]; at 50.0 µM) | growth inhibition [3, 7] | growth inhibition [3, 8] | growth inhibition ([3]; at 50.0 µM) | growth inhibition [4, 7] | growth inhibition [4, 8] | growth inhibition ([4]; at 50.0 µM) | growth inhibition [5, 7] | growth inhibition [5, 8] | growth inhibition ([5]; at 50.0 µM) | growth inhibition [6, 7] | growth inhibition [6, 8] | growth inhibition ([6]; at 50.0 µM) |
| --- | --- | --- | --- | --- | --- | --- | --- | --- | --- | --- | --- | --- | --- | --- | --- | --- | --- | --- |
| CSc1ncnc2nn(C3OC(COC(=O)c4ccccc4)C(OC(=O)c4ccccc4)C3OC(=O)c3ccccc3)nc12 (stereo not given) | -16% | -1% | -14.8% | -1% | -6% | 17.9% | -6% | 1% | -13.6% | -1% | -9% | 40.3% | -3% | 3% | -11.2% | -5% | -3% | 15.2% |
| Oc1ccc(N=Nc2cc(Cl)ccc2Cl)cc1 | 92% (active) | 95% (active) | 98.5% (active) | 94% (active) | 96% (active) | 98.2% (active) | 95% (active) | 95% (active) | 98.5% (active) | 94% (active) | 94% (active) | 82.5% (active) | 93% (active) | 95% (active) | 98% (active) | 94% (active) | 96% (active) | 97.7% (active) |
| CCC1CCCN1CCOC(=O)C(c1ccccc1)C1C=CCC1 (stereo not given) | 31% | 51% | 52.9% | 23% | 58% | 33.9% | 40% | 74% (active) | 72% (active) | 32% | 62% | 62.4% | 40% | 60% | 48.6% | 60% | 79% (active) | 63% |
| CCCCCCCCN(CCCCCCCC)Cc1ccc(Br)cc1 | 98% (active) | 99% (active) | 99.2% (active) | 96% (active) | 100% (active) | 99.5% (active) | 99% (active) | 99% (active) | 99.5% (active) | 97% (active) | 99% (active) | 99% (active) | 96% (active) | 99% (active) | 99.2% (active) | 97% (active) | 99% (active) | 99.5% (active) |
| COc1ccc2c(c1)Cc1ccccc1C2=O | 14% | 34% | 15.8% | 3% | 8% | 4% | 0% | 1% | 6.75% | 1% | 3% | -0.35% | 75% (active) | 85% (active) | 40.6% | 2% | 14% | 9.1% |
| CCC(C)OC(=O)c1cccc(C)c1 (stereo not given) | 0% | 17% | 94.3% (active) | -2% | 5% | -6.8% | 1% | 7% | -5.05% | 1% | 6% | 38.5% | 2% | 23% | 6.95% | -3% | 12% | 2% |
| CCCCCCCCc1ccc2c3ccccc3c3ccccc3c2c1 | -9% | -12% | 76.8% (active) | -19% | -5% | 60.4% | -19% | -3% | 65.8% | -1% | -12% | 3.05% | -1% | -10% | 8.65% | 23% | 6% | 58.9% |
| CCCCCCCCCCC[n+]1ccc(C#N)cc1 | -6% | 64% | 91.8% (active) | 10% | 84% (active) | 57.7% | 14% | 91% (active) | 92.5% (active) | 16% | 56% | 76.8% (active) | -5% | 75% (active) | 77.6% (active) | 10% | 76% (active) | 91.6% (active) |
| COc1ccccc1CN1CCCN(Cc2ccccc2OC)C1c1ccccc1F | 2% | -2% | 55.9% | -9% | -11% | 43.5% | 4% | 8% | 62.6% | 1% | -1% | 36.6% | 0% | -5% | 78.8% (active) | 16% | 16% | 41% |
| COc1ccc(-n2cc(-c3ccc(Cl)cc3)c3c(N)ncnc32)cc1 | 20% | 99% (active) | 95.6% (active) | 23% | 99% (active) | 94.6% (active) | 63% | 99% (active) | 98.2% (active) | 13% | 25% | 87.1% (active) | 0% | 3% | 91% (active) | 20% | 99% (active) | 88% (active) |
| O=C(CSc1nnc(Cc2ccccc2)o1)Nc1cccc(Cl)c1 | -20% | 91% (active) | 77% (active) | 14% | 85% (active) | 70% (active) | -2% | 86% (active) | 82.2% (active) | 24% | 91% (active) | 78% (active) | 1% | 95% (active) | 77.5% (active) | 9% | 93% (active) | 78.8% (active) |
| CC1(C)C/C(=N/NC(N)=S)C(=NO)/C(=N\NC(N)=S)C1 | 6% | 60% | 75% (active) | 2% | 40% | 62% | 9% | 61% | 77.4% (active) | -13% | 27% | 23.4% | 0% | 34% | 76.8% (active) | 2% | 59% | 74.5% (active) |
| C=C(c1ccc2nc(NC(=O)OC)[nH]c2c1)c1cccs1 | -4% | 47% | 61.3% | -7% | 88% (active) | 93.2% (active) | -4% | 72% (active) | 91.8% (active) | -9% | 18% | 41.1% | -3% | 84% (active) | 90.5% (active) | -9% | 92% (active) | 95% (active) |
| N#C/C(=C/c1cc(I)cc(I)c1O)C(N)=O | 42% | 87% (active) | 79.8% (active) | 39% | 92% (active) | 58.6% | 69% | 97% (active) | 78.8% (active) | 41% | 90% (active) | 61.2% | 44% | 96% (active) | 80.2% (active) | 66% | 97% (active) | 71.2% (active) |
| CCOC(=O)CC(=O)/C=C/c1ccncc1 | 1% | 5% | -19.2% | -2% | 0% | -8.45% | -10% | -6% | -5.25% | 3% | 1% | 68.7% | 5% | 4% | -9.3% | 1% | 3% | 0.7% |
| O=C(/C=C/c1ccc(Cl)c(Cl)c1)CCN1CCN(CCC(=O)/C=C/c2ccc(Cl)c(Cl)c2)CC1 | 36% | 98% (active) | 82.7% (active) | 38% | 99% (active) | 85.5% (active) | 11% | 99% (active) | 88.1% (active) | 16% | 99% (active) | 86.3% (active) | 14% | 98% (active) | 82% (active) | 44% | 98% (active) | 86.5% (active) |
| Cc1nc2c(O)c3c(c(O)c2nc1C)C1C=CC3CC1 | 30% | 83% (active) | 64% | 16% | 89% (active) | 66.2% | 30% | 84% (active) | 77.5% (active) | 22% | 30% | 14.2% | 39% | 91% (active) | 84.7% (active) | 20% | 82% (active) | 14.2% |
| CC(C)(C)NCc1cc(C(C)(C)C)cc(-c2ccc(Cl)cc2)c1O | 26% | 92% (active) | 84.8% (active) | 13% | 91% (active) | 88.4% (active) | 7% | 88% (active) | 86.5% (active) | 44% | 55% | 76.8% (active) | 12% | 91% (active) | 83.9% (active) | 25% | 93% (active) | 84.6% (active) |
| O=c1[nH]ncc(SCc2ccccc2)c1SCc1ccccc1 | 8% | 35% | 97.2% (active) | 3% | 53% | 97.9% (active) | 1% | 58% | 98% (active) | 8% | 31% | 96.1% (active) | 14% | 37% | 98.4% (active) | 8% | 57% | 96.5% (active) |
| O=[N+]([O-])c1ccc(N2N=NC(CN3CCOCC3)C2N2CCOCC2)cc1 (stereo not given) | 5% | 42% | 77.5% (active) | 0% | 23% | 47.3% | 1% | 56% | 47.5% | 0% | 28% | 24.5% | 2% | 32% | 7.85% | 3% | 47% | 60.1% |
